The values that follow come from PubChem BioAssay AID1745847 (National Center for Advancing Translational Sciences (NCATS), 2022).

Out of some 2,100 compounds screened, about 670 (32%) were called active. Roughly 50% stayed inconclusive and do not appear here. The list shows a part of the results. Values without a mark were called inactive. Calls come from the whole dose curve; as a rule, active = well fitted inhibition curve with a large enough effect; inconclusive = small, poorly fitted or top-dose-only effect; inactive = no such curve, though single readings can be large or run the other way.
% is set by controls: 0 for no effect and ±100 for the full control effect; potency is the fitted concentration of half-maximal effect.

This assay in a line: CMV-Luciferase Counterscreen for Inhibitors of ATXN expression. Note: nearly all actives have a fitted effect of over 55% in size. Conditions: HEK-293 CMV-luciferase reporter, luminescence, 24 h; series mostly up to 57.5 µM; activity change, negative = inhibition: at the top concentration. (A counterscreen serves to expose hits that act by an unwanted route or on another target.)
As for `Cc1c(C(=O)Nc2nonc2-c2ccc(F)cc2)oc2ccc(F)cc12`, the Potency was 11.2 µM (active).
Same read-out and setting: to `CCc1ccc(NC(=O)C2CCN(S(=O)(=O)c3ccc4c(c3)CC(C)N4C(C)=O)CC2)cc1` (stereo not drawn) belongs 3.16 µM (active); to `Oc1c(CN2CCOCC2)cc(COCc2ccccc2)c2cccnc12`, 3.55 µM (active); to `Oc1c(CN2CCCCC2)ccc2cccnc12`, 12.6 µM (active).
The same measure, in the same setting: to `CC1=CC(C)(C)Nc2ccc(OC(=O)CN3C(=O)c4cccc5cccc(c45)C3=O)cc21` belongs 15.8 µM (active); to `C=CCc1cccc(/C=N/NC(=O)CCCNc2ccc(C)cc2)c1O`, 15.8 µM (active).
Turning to `COC(=O)c1ccc(Oc2nc(NC(C)C)nc(N(C)C)n2)cc1`, the activity change, negative = inhibition was -22.6% [at 11.4 µM].
Regarding `Cc1ccc(/C=C2/SC(=S)N(CCCC(=O)Nc3cc([N+](=O)[O-])ccc3O)C2=O)cc1`, the Potency is 28.2 µM (active).
Turning to `Cc1nc(N=C(N)N)nc2c(C)cccc12`, the “activity change, negative = inhibition” value was 17.6%.
As for `CC1CCN(Cc2c(C(=O)N/N=C/c3cc(Cl)ccc3O)nnn2-c2nonc2N)CC1`, the Potency is 0.562 µM (active).
Consider `O=c1oc2ccccc2c(O)c1Cc1cc(Cl)c2cccnc2c1O`, for which the Potency is 10 µM (active).
With `CCc1ccc(CNC(=O)C2CCN(c3nnc(C)c4c(C)n(-c5ccc(C)cc5)nc34)CC2)cc1`, the “activity change, negative = inhibition” value is -27.5%.
Take `CSc1sc(-c2nnc(SCC(=O)Nc3ccc(Cl)cc3)n2C)c2c1C=CCC2`: the activity change, negative = inhibition was -19.8% [at 11.4 µM].
In the case of `C/C(=N\NC(=O)C(C)n1nc(C)c([N+](=O)[O-])c1C)c1ccccc1O` (stereo not drawn), the Potency is 2.51 µM (active).
`CN1CCN(c2nc(-c3ccccn3)nc3ccccc23)CC1`: the “activity change, negative = inhibition” value is -26.3%.
Take `Cn1cc(/C=C/c2cc[n+](C)cc2)c2cc(F)ccc21`: the Potency is 11.2 µM (active).
In the case of `COc1ccc(-c2csc(NC(=O)C3CCN(c4ncnc5sc(C)c(C)c45)CC3)n2)cc1OC`, the Potency is 3.55 µM (active).
With `COc1ccc(Cc2nnc(N/N=C/c3ccc(O)cc3)[nH]c2=O)cc1OC`, the Potency was 0.891 µM (active).
For `O=c1c2ccccc2sc2nc(CCl)nn12`, the activity change, negative = inhibition was -24% [at 11.4 µM].
As to `CC(C)(C)c1cc(C(=O)NNc2cc(C(F)(F)F)ccc2Cl)n(Cc2ccccc2)n1`, the “activity change, negative = inhibition” value is 24.6%.
Regarding `CCCCC(=O)NC(c1ccc(N(CC)CC)cc1)c1ccc2cccnc2c1O` (stereo not drawn), the Potency was 0.282 µM (active).
Take `Cc1cccc(N(CC(O)CON=C2c3ccccc3-c3ccccc32)S(C)(=O)=O)c1` (stereo not drawn): the Potency is 25.1 µM (active).
Consider `CC1(C)C(C=C(Cl)Cl)C1C(=O)Nc1ccc([N+](=O)[O-])cc1` (stereo not drawn), for which the Potency is 20 µM (active).
As to `Cn1c(SCC(=O)N/N=C/c2ccc([N+](=O)[O-])s2)nnc1-c1ccc(Cl)cc1`, the Potency was 15.8 µM (active).
With `CNc1ccccc1C(=O)OC(C)C(=O)Nc1ccc(Cl)cn1` (stereo not drawn), the activity change, negative = inhibition was 94.6% [at 11.4 µM].
Turning to `COc1ccc(OCc2cccc(C(=O)Nn3cc([N+](=O)[O-])cn3)c2)cc1`, the Potency was 0.398 µM (active).
As to `O=C(Nc1nc(NC(=O)c2ccco2)n(-c2ccccc2)n1)c1ccccc1`, the Potency is 6.31 µM (active).
On to `CC(=O)Oc1c(Br)cc(N(C(C)=O)S(=O)(=O)c2ccccc2)c2ccccc12`, for which the Potency is 15.8 µM (active).
Turning to `CCCCC1C(=O)CC[C@H]2[C@@H]1CC(=O)[C@@H]2C/C=C\CCCC(=O)O` (stereo partly drawn), the activity change, negative = inhibition was 4.23% [at 11.4 µM].
Take `O=C1CCCC(O)=C1C=NCc1ccccc1`: the activity change, negative = inhibition is 6.36% [at 11.4 µM].
For the compound `COc1ccccc1N1CCN(Cc2ccc(O)c3ncccc23)CC1`, the Potency was 0.891 µM (active).
Take `NC(=S)n1[nH]c(-c2ccc([N+](=O)[O-])cc2)c(N=Nc2cccc(Cl)c2)c1=O`: the Potency is 3.55 µM (active).
Turning to `Cc1ccc(-n2c(-c3ccccc3)c[n+]3c2CCc2ccccc2-3)c(C)c1`, the Potency was 0.794 µM (active).
Take `COc1ccccc1-c1cc2nc(-c3ccccc3)cc(N3CCN(C(=O)c4ccco4)CC3)n2n1`: the Potency is 7.94 µM (active).
The same measure, in the same setting: to `CC1CCCCC1NC(=O)/C(C#N)=C/C=C/c1ccccc1[N+](=O)[O-]` (stereo not drawn) belongs 3.55 µM (active).
On to `O=C1/C(=C/c2ccc([N+](=O)[O-])cc2)C=C(c2ccccc2)N1c1ccc(O)cc1`, for which the Potency is 3.98 µM (active).
Regarding `O=C(CN(c1cccc(Br)c1)S(=O)(=O)c1ccccc1)N/N=C/c1cc([N+](=O)[O-])ccc1O`, the Potency was 10 µM (active).
On to `Cn1c(CCc2nc3ccccc3[nH]2)nnc1SCC#N`, for which the “activity change, negative = inhibition” value was -22.2%.
As to `CC[C@H]1CN2CCc3cc(OC)c(OC)cc3[C@@H]2C[C@@H]1C[C@H]1NCCc2cc(OC)c(OC)cc21`, the Potency is 0.0794 µM (active).
As to `O=C1c2cccc3c([N+](=O)[O-])ccc(c23)C(=O)N1c1ccc(Cl)cn1`, the Potency is 20 µM (active).
Regarding `Cc1cc(C)c(C(=O)N2CCCC(N3CCN(c4cccc(C(F)(F)F)c4)CC3)C2)o1` (stereo not drawn), the Potency was 3.55 µM (active).
With `O=c1[nH]c(CN2CCN(c3ncccn3)CC2)nc2c(Br)cc(Br)cc12`, the activity change, negative = inhibition is -16.4% [at 11.4 µM].
Regarding `O=C(N/N=C/c1cc(Br)ccc1OC(=O)c1ccc(Br)cc1)c1ccncc1`, the Potency was 3.98 µM (active).
Consider `CC(=O)c1cccc(-c2csc3ncnc(Sc4nnnn4C)c23)c1`, for which the Potency was 8.91 µM (active).
For the compound `CCN(CC)c1ccc(/C=C/c2cccc[n+]2C)c(OC)c1`, the Potency was 2 µM (active).
Regarding `CNc1nc2c(N)ncnc2n1[C@H]1O[C@@H](CO)[C@H](O)[C@@H]1O`, the activity change, negative = inhibition is 119% [at 11.4 µM].
Take `O=c1cc(-c2ccccc2Cl)oc2c([N+](=O)[O-])c(O)cc(O)c12`: the Potency was 1.26 µM (active).
Take `Cc1cc(C)c2nc(NNC(=O)c3cc(-c4cccs4)nc4ccccc34)sc2c1`: the Potency is 2.82 µM (active).
Still for that read-out and setting: to `C=CCn1c(COc2ccccc2)nnc1SC(C)C(=O)N/N=C/c1cc(Cl)ccc1O` (stereo not drawn) belongs 10 µM (active).
Regarding `Cc1onc(-c2c(Cl)cccc2Cl)c1C(=O)N/N=C(\N)COc1ccc(Cl)cc1`, the Potency was 3.55 µM (active).
With `CC(C)CCn1c(N)c(S(=O)(=O)c2cccs2)c2nc3ccccc3nc21`, the Potency was 3.16 µM (active).
On to `Cc1cc2oc3ccc(NCCC4CCCN4C)cc3c(=O)c2cc1C` (stereo not drawn), for which the “activity change, negative = inhibition” value was 6.26%.
With `Cc1ccc(C(=O)NNC(=O)CCCN2C(=O)/C(=C/c3ccccc3Cl)SC2=S)cc1`, the Potency is 11.2 µM (active).
Take `CCn1c2ccccc2c2cc(NC(=O)COC(=O)c3ccccc3F)ccc21`: the activity change, negative = inhibition is 9.52% [at 11.4 µM].
For the compound `CC1(C)c2[nH]c3ccccc3c2C[C@H]2C(=O)N(Cc3cccc(F)c3)C(=O)N21`, the Potency is 20 µM (active).
As for `CCN1CCN(CCCNC(=O)c2ccc(/C=C3/Sc4ccccc4N(Cc4ccccc4F)C3=O)cc2)CC1`, the “activity change, negative = inhibition” value is 12.2%.
For `O=C(CCSc1nc2ccccc2s1)N/N=C/c1c(O)ccc2ccccc12`, the Potency is 7.94 µM (active).
For the compound `O=C(O)CCn1cc(/C=C/C(=O)c2ccc(Cl)cc2)c(-c2ccc(Br)cc2)n1`, the Potency is 10 µM (active).
Consider `CC(=O)N1c2ccc(S(=O)(=O)N3CCC(C(=O)N4CCN(c5ccc(Cl)cc5)CC4)CC3)cc2CC1C` (stereo not drawn), for which the Potency was 7.94 µM (active).
The same measure, in the same setting: to `CCOc1ccccc1C(=O)Nc1ccc2nc(N3CCN(c4ncccn4)CC3)cc(C)c2c1` belongs 11.2 µM (active).
Take `O=C(CSc1nnnn1-c1ccccc1)Nc1nsc(-c2ccccc2)n1`: the “activity change, negative = inhibition” value was -0.699%.
Take `COc1ccc(CNC(=O)CSc2nc(-c3ccccc3)cc(-c3cccs3)c2C#N)cc1`: the activity change, negative = inhibition was 16% [at 11.4 µM].
Regarding `Cn1c(=O)c2cc(NC(=O)Nc3cccnc3)ccc2n1Cc1ccc(Cl)cc1`, the “activity change, negative = inhibition” value is -24%.
With `Cc1nnc(N/N=C/c2ccccn2)[nH]c1=O`, the Potency is 1.78 µM (active).
Regarding `O=[N+]([O-])c1cc(Cl)c(O)c2ncccc12`, the Potency is 8.91 µM (active).
The same measure, in the same setting: to `COc1cc(OC)cc(-c2cc3nc(C)c(CCC(=O)O)c(C)n3n2)c1` belongs 1 µM (active).
Consider `COc1cccc(OC)c1C(=O)OCC(=O)NC(=O)NCc1ccccc1`, for which the activity change, negative = inhibition was -4.44% [at 11.4 µM].
Turning to `COc1ccc(N=Cc2cc3c(cc2O)OC(N)=C(C#N)C3c2ccccc2)cc1` (stereo not drawn), the activity change, negative = inhibition was -22.6% [at 11.4 µM].
